Data reported in the supplement of paper PMC12340641.

Columns and labels:
[1] = target: IKZF1 (dCK*-IKZF1 fusion in HEK293FT) (UniProt Q13422); test: inhibition of IKZF1 HTRF signal (DMSO = 0%, pomalidomide 10 uM = 100%); higher = lower IKZF1 protein level; details: compound concentration: 5 uM, overnight (~20 h)
Procedure, shortened: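 After overnight treatment at 37 °C with 5 μM compound in single wells, HEK293FT cells (2000/well, 384-well) stably expressing an IKZF1 fusion were lysed for 30 min at room temperature. A commercial HTRF total-IKZF1 antibody kit was incubated with the lysate overnight, and the time-resolved FRET ratio at 665/620 nm was corrected for background. Data are given as percent inhibition of IKZF1 signal relative, on each plate, to vehicle and a reference degrader, set at 0% and 100% respectively.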

HEK293FT dCK*-only = test: relative growth in counter assay (no AraC = 100%, AraC + DMSO = 0%); higher = more growth rescue independent of IKZF1; details: compound concentration: 5 uM; AraC concentration: 0.3 uM; overnight pretreatment + 4 days AraC
Procedure, shortened: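 Counter assay in HEK293FT cells expressing dCK* alone (300/well, 384-well). Cells received 5 μM compound 2 h after seeding, then after overnight at 37 °C a nucleoside suicide substrate at 0.3 μM plus medium for 4 days. On day 5, Hoechst 33342-stained nuclei were counted by imaging. Relative growth was normalised per plate to wells without suicide substrate (100%) and substrate plus vehicle (0%).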

HEK293FT dCK*-IKZF1 = test: relative growth recovery (pomalidomide 10 uM = 100%, DMSO = 0%); higher = more growth rescue (IKZF1 fusion degradation); details: compound concentration: 5 uM; AraC concentration: 0.3 uM; overnight pretreatment + 4 days AraC
Procedure, shortened: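 HEK293FT cells stably expressing a dCK*-IKZF1 fusion (300/well, 384-well) received 5 μM compound 2 h after seeding. After overnight at 37 °C they received a nucleoside suicide substrate at 0.3 μM plus medium for 4 days. On day 5, Hoechst 33342-stained nuclei were counted by whole-well imaging. Growth recovery was normalised per plate to a reference degrader (100%) and vehicle (0%); values are means of duplicates run on different days.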

IKZF1 (dCK*-IKZF1 fusion in HEK293FT), sequence (Q13422 whole entry, looked up, the tested form may be a part): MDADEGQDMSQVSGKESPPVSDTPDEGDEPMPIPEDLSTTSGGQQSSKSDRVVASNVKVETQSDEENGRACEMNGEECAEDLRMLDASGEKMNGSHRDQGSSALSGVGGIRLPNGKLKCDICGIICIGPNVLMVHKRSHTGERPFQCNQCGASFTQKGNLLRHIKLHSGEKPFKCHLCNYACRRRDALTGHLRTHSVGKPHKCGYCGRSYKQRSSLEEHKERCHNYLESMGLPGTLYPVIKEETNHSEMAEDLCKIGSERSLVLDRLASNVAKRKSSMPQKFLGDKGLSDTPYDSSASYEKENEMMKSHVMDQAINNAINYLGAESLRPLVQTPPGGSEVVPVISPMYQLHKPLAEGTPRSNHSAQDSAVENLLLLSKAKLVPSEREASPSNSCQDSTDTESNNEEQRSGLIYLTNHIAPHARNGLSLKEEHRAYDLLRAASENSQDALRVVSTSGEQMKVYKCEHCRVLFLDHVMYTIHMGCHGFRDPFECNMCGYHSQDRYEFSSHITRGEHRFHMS

Row | Structure (SMILES) | inhibition of IKZF1 HTRF signal [1] [%] | relative growth in counter assay (HEK293FT dCK*-only) [%] | relative growth recovery (HEK293FT dCK*-IKZF1) [%]
1 | Clc1ccc(COC(Cn2ccnc2)c2ccc(Cl)cc2Cl)cc1 (stereo unspecified) | -29.1 | 1.65 | 0.49
2 | CCC(C)c1ccc(NC(=O)Cn2cnc3c2c(=O)n(C)c(=O)n3C)cc1 (stereo unspecified) | -44.5 | -2.66 | 1.29
3 | CC(C)(C)c1ccc(/C=C/C(=O)Nc2ccc3c(c2)OCCO3)cc1 | -32 | -1.73 | 0.45
4 | O=C1CN(/N=C/c2ccc(-c3ccc([N+](=O)[O-])cc3)o2)C(=O)N1 [dantrolene] | 27.9 | -3.99 | 4.57
5 | Cn1c(NCCN(CCO)CCCc2ccc([N+](=O)[O-])cc2)cc(=O)n(C)c1=O [nifekalant] | -33.5 | -3.87 | 3.56
6 | OCCN1CCN(CCCN2c3ccccc3Sc3ccc(Cl)cc32)CC1 | -36.5 | 3.78 | 4.08
7 | Nc1ccc(S(=O)(=O)Nc2cnc3ccccc3n2)cc1 | -31.3 | -4.7 | -1.83
8 | O=C(OC)C1=C(C)NC(C)=C(C(OCCCN3CCC(C4=CC=CC=C4)(C5=CC=CC=C5)CC3)=O)[C@H]1[C@]2=CC=CC([N+]([O-])=O)=C2 [niguldipine-(S)-(+)] | -12 | -29.9 | -10.5
9 | Clc1ccccc1C(c1ccccc1)(c1ccccc1)n1ccnc1 | -36.9 | 5.96 | 2.19
10 | CCCCc1ccc2[nH]c(NC(=O)OC)nc2c1 [parbendazole] | -10.3 | -34.4 | -11.7
11 | Cc1nnsc1C(=O)Nc1ccc(-n2nc(C(F)(F)F)cc2C(F)(F)F)cc1 | -28.9 | 3.65 | 0.005
12 | O=C(Nc1ccc(S(=O)(=O)Nc2nccs2)cc1)C(c1ccccc1)c1ccccc1 | -31.6 | -2.35 | -3.39
